CapD inh – inhibitors of Bacillus anthracis CapD enzyme; purified CapD enzyme, fluorescence intensity read-out; hits give low values; z-score (test concentration not listed); hit rate 0.23% among 140,000; in the data active means z-score mostly below about -2.9, no sharp cut-off; inactive means mostly above about -1.9
AID504770 – E. coli YBA685 growth inhibition, screen for V. cholerae RctB inhibitors. E. coli YBA685 rctB-dependent plasmid, OD600 growth, 3 h; hits give low values. z-score (no concentration beside the values). hit rate 0.27% among 130,000. AID 504770; in the data active means z-score below about -2, passing the limit was not always enough
* marks the source's active call; other numbers are inactive results; x = not tested or not shown. An excerpt weighted towards active compounds, which were near 0.36% of everything screened.

SMILES	CapD inh	AID504770
COC(=O)CSC1=C(C#N)C(=O)NC(c2ccccc2O)S1 (centres undefined)	0.56	-1.8
COc1cccc(C(=O)N/N=C/c2ccc(N3CCCC3)cc2)c1	4	x
CCC(NS(=O)(=O)c1ccc(C)cc1)C(=O)NCc1ccccc1 (centres undefined)	x	-0.45
CN(C)c1nc2nonc2nc1Nc1ccc(F)cc1	-5.2*	-0.65
CC(C)N=C(N)/N=C(\N)Nc1ccc(Cl)cc1	-1.3	x
CCOc1nc(S(=O)(=O)c2ccc(C)cc2)c(Cl)s1	-0.15	-1.1
CN(C)CCCOc1ccc(/C=N/NC(=O)c2ccc(C(F)(F)F)cc2)cc1	-1.3	x
O=C(Cc1ccccc1)c1cc(O)c(O)cc1O	-7.6*	-0.45
O=C(COC(=O)c1ccncc1)NCc1ccccc1	0.57	-3.5*
NS(=O)(=O)c1ccc(CCNC(=O)c2ccc(N3CCCC3=O)cc2)cc1	x	0.05
CN=C1CC(C)(C)CC(=O)/C1=C(\O)CCC(=O)NC	0.41	1.6
Cc1ccc(C(=O)/C=C/N(C)C)cn1	-2.8	-0.35
O/N=C1/CCCc2occc21	-0.35	-0.95
CN(C)/C=C/C=C/c1cc(=O)cc(/C=C/C=C/N(C)C)o1	-15*	-0.35
CC1(C)C(=O)Nc2ccccc2N1C(=O)COC(=O)c1ccc(S(=O)(=O)N2CCCC2)cc1	x	-0.4
CC(C)(C)N=C1OC(c2ccccc2)(C(F)(F)F)NC(=S)N1c1ccccc1 (centres undefined)	0.08	0
CC1C/C(=C/c2ccco2)C(C)N(C)C1 (centres undefined)	-5.2*	-0.4
O=C1Nc2ccc(Br)cc2C1=Nc1ccc(Cl)cc1	0.5	x
N#Cc1c(Cl)nc(Cl)c(Cl)c1Cl	x	-3.5*
CCN(CCO)c1nc(NC2CCCCC2)c2cnn(C)c2n1	x	-2.1*
CCc1cc2c(=O)c(-c3ccc4c(c3)OCO4)c(C(F)(F)F)oc2c(CN(C)C)c1O	-4*	x
COC1=CC(=O)c2ccccc2C1=O	0.21	-2.6*
O=C(O)C1Nc2c(I)cccc2C2C=CCC12 (centres undefined)	-8.1*	-0.7
O=S(=O)(CS(=O)(=O)Sc1ccc(Cl)cc1)Sc1ccc(Cl)cc1	0.01	-3.5*
CCc1nc(CN2CCN(c3ccc(F)cc3)CC2)c(C)[nH]1	-1.8*	-0.55
SMILES	CapD inh	AID504770
O=C(N/N=C/c1ccco1)C1CCN(S(=O)(=O)c2ccc(Cl)cc2)CC1	-0.52	x
N#CSCC(=O)c1cccs1	-0.045	-3.7*
O=C1C=CC(=O)N1c1ccccc1	-0.57	-7*
CN1CCN(S(=O)(=O)c2ccc(Br)cc2)CC1	-0.23	-1.3
CCOCC(=O)NCc1ccccc1Cl	0.48	0.25
CCOC(=O)c1cnc(N2CCc3ccccc3C2)nc1N	-3.9*	-0.75
CN(C)[C@@H]1C(=O)C(C(N)=O)=C(O)[C@@]2(O)C(=O)C3=C(O)c4c(O)ccc(Cl)c4[C@@](C)(O)[C@H]3C[C@@H]12	0.99	-3.6*
O=C(Nc1ccc(NC(=O)c2ccccc2O)cc1)c1ccccc1	0.32	1.1
Nc1cc(-c2ccccc2)c2ccccc2n1	42	-2.2*
CC(CNS(=O)(=O)c1ccccc1)(c1ccccc1)N1CCCCC1 (centres undefined)	-0.07	-4.1*
C=C1C(C(=O)NCc2ccco2)C1C(=O)NCc1ccco1 (centres undefined)	-10*	-0.1
O=C1Nc2ccc(Br)cc2/C1=N/N1C(=O)C(O)=CC1(O)c1ccccc1 (centres undefined)	-4.1*	0.45
CC(=O)N1CCC(N(C(=O)CCC(=O)NCCc2ccccc2)C2CC2)CC1	-0.005	x
Cc1nc2ccc(N=Cc3ccc(Br)cc3)cc2s1	-0.34	-2.4*
COc1ccc2c(CC(=O)OCc3cc(=O)oc4cc(OC)ccc34)coc2c1	x	-0.7
CC(=O)c1cnc2cc(C)nn2c1C	0.06	x
CS(=O)(=O)c1ccc(C(=O)Nc2ccccc2)cc1	-2.9*	-0.85
CCOC(=O)c1c(C)cccc1NC(=O)c1cccs1	-1.7*	-0.35
Cn1ccccc1=S	x	0.95
CCc1cccc(NC(=O)C2COc3ccccc3O2)c1 (centres undefined)	x	-0.3
N=C1S/C(=C/c2ccc(-c3cccc(C(=O)O)c3)o2)C(=O)N1c1nonc1N	-6.1*	x
COC(=O)C1=C(Nc2ccccc2NC(=O)c2ccccc2C(=O)O)CSC1	-0.4	-0.95
Cn1c(SCc2nc3sc4c(c3c(=O)[nH]2)CCCC4)nnc1C(F)(F)F	x	-0.1
CC(=O)n1c(=S)[nH]c2ccccc21	-5.2*	0.1
CCOC(=O)c1csc(NC(=O)c2cccs2)n1	x	-0.6
SMILES	CapD inh	AID504770
O=C(CCN1C(=O)/C(=C\c2ccco2)SC1=S)N1CCCC1	x	-0.5
Cc1cc(C)cc(Nc2cc(=O)oc3ccccc23)c1	-0.1	0.45
N#Cc1c(NC(=O)c2ccc(Cl)cc2Cl)oc(-c2ccccc2)c1-c1ccccc1	-0.43	x
Cc1cc2ncc(C(=O)/C=C/N(C)C)c(C)n2n1	-5.1*	0.25
CN(C1=CC(=O)c2ccccc2C1=O)c1ccccc1	-0.1	1
O=C(NC1=NCCS1)c1cc2c(s1)CCC2	5.3	-2.4*
Cc1ccc2c(c1)=C(c1sc(=S)n(CC(=O)O)c1O)C(=O)N=2	-0.48	-1.1
CC(C)OC(=O)/C(C#N)=C/c1ccco1	x	0.15
CN(C1CCCCC1)S(=O)(=O)c1ccc(-c2cc(C(F)(F)F)no2)s1	0.55	-1.1
N#C/C(=C\C=C\c1ccco1)C(N)=S	-12*	1.2
Oc1ccc(-c2nc3ccccc3s2)cc1	x	-2.3*
COc1cc(/C=C2/C(=N)N3C(=NC2=O)SN=C3S(=O)(=O)C(C)C)cc(Cl)c1OC(=O)c1ccco1	-1.3	0.8
O=C(Cc1ccccc1)NC1CCN(C(=O)c2ccco2)CC1	0.23	-0.15
Cc1ccc(C(=O)OCC(=O)c2cc(C)n(CC3COc4ccccc4O3)c2C)s1 (centres undefined)	x	1.1
CC1Cc2ccccc2N1S(=O)(=O)c1ccccc1 (centres undefined)	-0.78	1.8
CCCS(=O)(=O)c1c(S(=O)(=O)CCC)c2c(C)cc(C)cn2c1C(=O)c1ccc(Br)cc1	-0.045	x
Cn1c(CCCNC(=O)c2cccs2)nc2ccccc21	-0.94	0.05
c1ccc(-c2nc3ccccc3s2)cc1	1	-0.1
O=C(NCc1nc2ccccc2[nH]1)OCc1ccc2ccccc2c1	2.1	x
Cc1c(C=Nc2cccc3nsnc23)c(=O)n2c([nH]c3ccccc32)c1C#N	2.1	0.5
O=C(CCNC(=O)c1ccco1)NC1CCCCCC1	x	-2.1
CCOC(=O)c1sc(COc2ccc(C3SCCS3)cc2)nc1C	9.9	-1
CCOC(=O)c1[nH]c(C)c(Cc2ccc(OCC)cc2)c1C	x	-0.25
CCOC(=O)CSc1nc2ccc([N+](=O)[O-])cc2s1	-0.11	x
On1ccccc1=S	x	-5.3*
SMILES	CapD inh	AID504770
CCCNC(=O)Nc1ccc(Br)cc1F	0.06	-0.65
O=C(O)CN1C(=O)/C(=C\c2cc([N+](=O)[O-])ccc2Cl)SC1=S	-1.5	x
COc1ccc(N2CCN(CCN3CCCCC3)CC2)cc1	x	-0.1
COc1cc(C(=O)Nc2c3c(nn2-c2ccc(Cl)cc2)CS(=O)(=O)C3)cc(OC)c1OC	-0.15	x
CCN(CC)c1ncnc2sc3c(c12)CCCC3	-0.17	-0.45
C/C(C=Nc1ccccc1)=C\Nc1ccccc1	-5*	-1.1
CCC1Oc2ccccc2N(CC(=O)N(C)Cc2ccccc2)C1=O (centres undefined)	-0.49	-0.15
CC1Cc2ccccc2N1C1=CC(=O)CCC1 (centres undefined)	-5.7*	0.35
CN(C)/C=C(/C(=O)c1ccccc1)c1nc2ccccc2[nH]1	x	-1.6
NC(=O)c1nn(CC(=O)N2CCCN(S(=O)(=O)c3ccc(F)cc3)CC2)c(=O)c2ccccc12	x	0.1
Cc1nnc(SC(C)C(=O)C23CC4CC(CC(C4)C2)C3)n1C (centres undefined)	x	0.45
O=C(N/N=C/c1cc(Br)cc(Br)c1O)c1cc(Br)ccc1Cl	-0.76	x
